# Measurements reported in paper PMC7862700, “An all-to-all approach to the identification of sequence-specific readers for epigenetic DNA modifications on cytosine”.
# Assays:
# Assay in all cases: DAPPL (digital affinity profiling via proximity ligation, sequencing); 10 mM Tris-HCl pH 7.5, 50 mM NaCl, 1 mM DTT, 4% glycerol, room temperature, 30 min; GST-TFs on glutathione beads, 16-mer random dsDNA library, 0.1% formaldehyde crosslink after washing; high values mean tight binding
# FEV = biological target: T1, FEV (Homo sapiens, UniProt Q99581 1-238); details: protein: recombinant; tags: N-terminal GST; dsDNA, one strand shown
# T1 sequence: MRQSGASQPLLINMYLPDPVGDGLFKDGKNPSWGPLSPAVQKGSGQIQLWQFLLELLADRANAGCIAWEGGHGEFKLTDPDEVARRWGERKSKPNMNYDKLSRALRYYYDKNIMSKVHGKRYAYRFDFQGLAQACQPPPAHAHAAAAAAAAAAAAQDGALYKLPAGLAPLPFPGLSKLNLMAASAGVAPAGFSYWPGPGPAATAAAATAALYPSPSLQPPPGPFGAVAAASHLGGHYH
# Outline: (§1)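 Human transcription factors were made in yeast as GST fusions, captured on glutathione beads and barcoded with DNA. With a tag-only sample included, the pool was incubated with 200 nmole of a random double-stranded 16-mer DNA library in Tris/NaCl/DTT/glycerol buffer at room temperature for 30 min, then crosslinked with 0.1% formaldehyde after washing, ligated by proximity, amplified and sequenced. For binding signal, each hexamer's read frequency for a factor is divided by its frequency for the tag-only sample.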
# ETV5 = ETV5 (Homo sapiens, UniProt P41161 1-510); details: protein: recombinant; tags: N-terminal GST; dsDNA, one strand shown
# Outline: as §1
# HSF1 = HSF1 (Homo sapiens, UniProt Q00613 1-529); details: protein: recombinant; tags: N-terminal GST; chain copies: 3; dsDNA, one strand shown
# Outline: as §1
# SPIC = biological target: T2, SPIC (Homo sapiens, UniProt Q8N5J4 1-248); details: protein: recombinant; tags: N-terminal GST; dsDNA, one strand shown
# T2 sequence: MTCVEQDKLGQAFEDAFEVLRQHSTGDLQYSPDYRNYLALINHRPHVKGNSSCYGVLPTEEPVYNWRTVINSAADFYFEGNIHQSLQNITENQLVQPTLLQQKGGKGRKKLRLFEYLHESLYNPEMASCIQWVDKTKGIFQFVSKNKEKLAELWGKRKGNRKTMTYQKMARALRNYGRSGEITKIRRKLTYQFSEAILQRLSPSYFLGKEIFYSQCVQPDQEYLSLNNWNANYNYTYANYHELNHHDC
# Outline: as §1
# ELF4 = ELF4 (Homo sapiens, UniProt Q99607 1-663); details: protein: recombinant; tags: N-terminal GST; dsDNA, one strand shown
# Outline: as §1
# ELK4 = biological target: T3, ELK4 (Homo sapiens, UniProt P28324-2 1-405); details: protein: recombinant; tags: N-terminal GST; dsDNA, one strand shown
# T3 sequence: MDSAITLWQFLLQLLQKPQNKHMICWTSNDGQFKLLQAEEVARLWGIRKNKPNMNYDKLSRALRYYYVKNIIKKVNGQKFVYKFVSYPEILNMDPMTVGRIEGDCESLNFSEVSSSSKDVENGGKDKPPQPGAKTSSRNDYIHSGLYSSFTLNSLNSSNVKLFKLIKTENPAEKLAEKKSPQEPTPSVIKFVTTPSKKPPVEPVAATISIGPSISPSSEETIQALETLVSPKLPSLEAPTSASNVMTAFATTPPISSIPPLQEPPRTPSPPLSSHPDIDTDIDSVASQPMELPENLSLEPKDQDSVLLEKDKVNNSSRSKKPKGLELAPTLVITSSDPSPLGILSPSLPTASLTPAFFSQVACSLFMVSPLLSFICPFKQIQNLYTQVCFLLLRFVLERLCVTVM
# Outline: as §1
# ETV2 = biological target: T4, ETV2 (Homo sapiens, UniProt O00321 1-342); details: protein: recombinant; tags: N-terminal GST; dsDNA, one strand shown
# T4 sequence: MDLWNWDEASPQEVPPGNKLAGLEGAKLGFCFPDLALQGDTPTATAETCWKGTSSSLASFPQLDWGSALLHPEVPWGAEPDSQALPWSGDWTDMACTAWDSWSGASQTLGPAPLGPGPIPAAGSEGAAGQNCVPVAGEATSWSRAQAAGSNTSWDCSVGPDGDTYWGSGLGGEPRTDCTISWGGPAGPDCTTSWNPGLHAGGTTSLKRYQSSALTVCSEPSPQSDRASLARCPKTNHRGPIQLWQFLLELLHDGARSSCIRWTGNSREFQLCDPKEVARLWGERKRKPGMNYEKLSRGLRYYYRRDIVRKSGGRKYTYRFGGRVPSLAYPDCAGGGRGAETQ
# Outline: as §1
# ELF3 = biological target: T5, ELF3 (Homo sapiens, UniProt P78545 1-371); details: protein: recombinant; tags: N-terminal GST; dsDNA, one strand shown
# T5 sequence: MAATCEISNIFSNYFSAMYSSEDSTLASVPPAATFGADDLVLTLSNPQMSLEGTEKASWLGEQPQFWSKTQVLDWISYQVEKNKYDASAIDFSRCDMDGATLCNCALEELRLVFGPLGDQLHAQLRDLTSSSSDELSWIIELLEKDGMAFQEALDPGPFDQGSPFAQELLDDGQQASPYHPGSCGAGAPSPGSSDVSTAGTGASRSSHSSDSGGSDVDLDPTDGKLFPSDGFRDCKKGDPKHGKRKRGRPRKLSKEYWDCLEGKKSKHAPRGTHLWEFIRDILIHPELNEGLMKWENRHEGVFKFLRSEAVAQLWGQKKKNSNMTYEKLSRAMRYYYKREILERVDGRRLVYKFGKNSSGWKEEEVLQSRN
# Outline: as §1
# CRX = CRX (Homo sapiens, UniProt O43186 1-299); details: protein: recombinant; tags: N-terminal GST; dsDNA, one strand shown
# Outline: as §1
# ETV1 = ETV1 (Homo sapiens, UniProt P50549 1-477); details: protein: recombinant; tags: N-terminal GST; dsDNA, one strand shown
# Outline: as §1
# ERF = biological target: T6, ERF (Homo sapiens, UniProt P50548 1-548); details: protein: recombinant; tags: N-terminal GST; dsDNA, one strand shown
# T6 sequence: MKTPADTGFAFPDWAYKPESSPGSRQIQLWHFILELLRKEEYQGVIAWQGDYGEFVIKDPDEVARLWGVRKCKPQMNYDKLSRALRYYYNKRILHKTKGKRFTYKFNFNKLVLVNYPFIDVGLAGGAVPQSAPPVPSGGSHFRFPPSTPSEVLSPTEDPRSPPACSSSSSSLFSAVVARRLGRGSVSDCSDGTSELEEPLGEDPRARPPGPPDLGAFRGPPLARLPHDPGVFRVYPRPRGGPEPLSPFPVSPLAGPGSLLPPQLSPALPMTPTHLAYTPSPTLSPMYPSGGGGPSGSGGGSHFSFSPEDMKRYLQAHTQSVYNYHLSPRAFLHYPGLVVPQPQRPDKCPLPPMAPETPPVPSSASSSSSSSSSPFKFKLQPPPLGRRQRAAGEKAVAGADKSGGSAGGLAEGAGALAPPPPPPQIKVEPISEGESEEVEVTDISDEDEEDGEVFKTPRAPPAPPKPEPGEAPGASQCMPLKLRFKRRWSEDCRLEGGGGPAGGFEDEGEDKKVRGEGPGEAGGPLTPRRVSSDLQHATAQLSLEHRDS
# Outline: as §1
# ETV3L = biological target: T7, ETV3L (Homo sapiens, UniProt Q6ZN32 1-361); details: protein: recombinant; tags: N-terminal GST; dsDNA, one strand shown
# T7 sequence: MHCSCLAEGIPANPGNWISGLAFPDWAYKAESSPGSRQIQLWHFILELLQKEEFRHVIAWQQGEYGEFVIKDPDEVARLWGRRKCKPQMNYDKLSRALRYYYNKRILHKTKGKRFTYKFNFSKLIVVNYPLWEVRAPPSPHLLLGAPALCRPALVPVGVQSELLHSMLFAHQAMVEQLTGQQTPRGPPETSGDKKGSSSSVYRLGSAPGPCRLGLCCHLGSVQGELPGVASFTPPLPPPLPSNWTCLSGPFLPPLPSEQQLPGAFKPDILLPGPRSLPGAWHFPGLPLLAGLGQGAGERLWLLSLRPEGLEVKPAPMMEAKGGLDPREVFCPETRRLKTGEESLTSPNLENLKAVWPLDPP
# Outline: as §1
# ETS2 = biological target: T8, ETS2 (Homo sapiens, UniProt P15036 1-469); details: protein: recombinant; tags: N-terminal GST; dsDNA, one strand shown
# T8 sequence: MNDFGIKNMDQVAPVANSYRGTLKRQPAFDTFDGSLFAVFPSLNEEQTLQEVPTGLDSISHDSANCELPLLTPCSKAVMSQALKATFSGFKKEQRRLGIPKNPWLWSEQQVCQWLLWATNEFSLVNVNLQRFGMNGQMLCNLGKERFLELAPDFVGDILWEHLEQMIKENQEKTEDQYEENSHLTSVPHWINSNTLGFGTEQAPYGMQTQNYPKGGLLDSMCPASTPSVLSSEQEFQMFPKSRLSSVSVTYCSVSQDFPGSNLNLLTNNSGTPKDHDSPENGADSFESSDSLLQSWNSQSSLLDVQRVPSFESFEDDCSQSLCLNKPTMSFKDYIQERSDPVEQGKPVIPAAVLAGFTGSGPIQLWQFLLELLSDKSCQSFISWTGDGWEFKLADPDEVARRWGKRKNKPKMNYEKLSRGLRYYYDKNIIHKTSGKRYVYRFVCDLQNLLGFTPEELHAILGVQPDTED
# Outline: as §1
# SPDEF = biological target: T9, SPDEF (Homo sapiens, UniProt O95238 1-335); details: protein: recombinant; tags: N-terminal GST; dsDNA, one strand shown
# T9 sequence: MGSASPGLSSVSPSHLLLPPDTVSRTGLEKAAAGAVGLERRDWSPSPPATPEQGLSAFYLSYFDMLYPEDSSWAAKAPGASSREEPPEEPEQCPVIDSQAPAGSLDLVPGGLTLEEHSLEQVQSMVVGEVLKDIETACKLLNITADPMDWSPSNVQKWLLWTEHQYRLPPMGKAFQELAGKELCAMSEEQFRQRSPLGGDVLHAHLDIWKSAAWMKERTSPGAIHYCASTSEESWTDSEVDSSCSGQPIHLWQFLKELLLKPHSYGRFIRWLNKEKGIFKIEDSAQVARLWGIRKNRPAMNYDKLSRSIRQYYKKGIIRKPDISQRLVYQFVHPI
# Outline: as §1
# ETV7 = biological target: T10, ETV7 (Homo sapiens, UniProt Q9Y603 1-341); details: protein: recombinant; tags: N-terminal GST; dsDNA, one strand shown
# T10 sequence: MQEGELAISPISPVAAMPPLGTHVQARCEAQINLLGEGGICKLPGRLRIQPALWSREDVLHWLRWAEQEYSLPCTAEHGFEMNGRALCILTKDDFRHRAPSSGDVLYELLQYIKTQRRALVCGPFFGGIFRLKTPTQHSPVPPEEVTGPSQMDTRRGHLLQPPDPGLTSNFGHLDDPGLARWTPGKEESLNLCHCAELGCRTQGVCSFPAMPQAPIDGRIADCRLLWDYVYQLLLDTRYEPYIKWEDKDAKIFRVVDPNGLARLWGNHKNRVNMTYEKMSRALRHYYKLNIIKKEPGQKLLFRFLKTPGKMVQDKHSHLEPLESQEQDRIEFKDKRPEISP
# Outline: as §1
# ELF5 = biological target: T11, ELF5 (Homo sapiens, UniProt Q9UKW6-2 1-255); details: protein: recombinant; tags: N-terminal GST; dsDNA, one strand shown
# T11 sequence: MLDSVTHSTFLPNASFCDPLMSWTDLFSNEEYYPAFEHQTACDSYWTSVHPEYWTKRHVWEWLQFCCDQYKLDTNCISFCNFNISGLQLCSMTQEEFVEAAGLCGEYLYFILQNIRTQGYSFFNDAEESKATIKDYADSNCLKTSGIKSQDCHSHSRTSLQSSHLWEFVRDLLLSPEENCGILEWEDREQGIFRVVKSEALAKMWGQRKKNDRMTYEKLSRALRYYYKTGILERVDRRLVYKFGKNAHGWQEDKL
# Outline: as §1
# ETV3 = biological target: T12, ETV3 (Homo sapiens, UniProt P41162-2 1-143); details: protein: recombinant; tags: N-terminal GST; dsDNA, one strand shown
# T12 sequence: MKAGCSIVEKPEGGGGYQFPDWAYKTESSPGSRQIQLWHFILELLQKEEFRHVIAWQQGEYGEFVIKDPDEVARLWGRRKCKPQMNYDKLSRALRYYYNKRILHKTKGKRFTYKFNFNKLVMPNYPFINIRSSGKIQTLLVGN
# Outline: as §1
# ETV6 = ETV6 (Homo sapiens, UniProt P41212 1-452); details: protein: recombinant; tags: N-terminal GST; dsDNA, one strand shown
# Outline: as §1
# Chain of ETV1 (P50549 whole entry): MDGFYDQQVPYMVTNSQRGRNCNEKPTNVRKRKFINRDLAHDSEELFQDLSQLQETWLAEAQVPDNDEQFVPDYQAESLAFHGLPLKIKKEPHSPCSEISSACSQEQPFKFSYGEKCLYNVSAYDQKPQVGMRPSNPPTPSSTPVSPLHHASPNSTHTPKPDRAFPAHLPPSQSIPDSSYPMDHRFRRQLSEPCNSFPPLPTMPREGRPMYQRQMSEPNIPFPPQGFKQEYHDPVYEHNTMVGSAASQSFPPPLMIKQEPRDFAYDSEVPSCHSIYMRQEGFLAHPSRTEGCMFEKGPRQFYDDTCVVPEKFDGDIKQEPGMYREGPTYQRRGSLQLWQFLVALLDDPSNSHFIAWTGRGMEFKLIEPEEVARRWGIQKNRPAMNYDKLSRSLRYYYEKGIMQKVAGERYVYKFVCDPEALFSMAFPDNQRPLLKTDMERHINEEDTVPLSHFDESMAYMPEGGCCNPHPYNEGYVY
# Chain of HSF1 (Q00613 whole entry): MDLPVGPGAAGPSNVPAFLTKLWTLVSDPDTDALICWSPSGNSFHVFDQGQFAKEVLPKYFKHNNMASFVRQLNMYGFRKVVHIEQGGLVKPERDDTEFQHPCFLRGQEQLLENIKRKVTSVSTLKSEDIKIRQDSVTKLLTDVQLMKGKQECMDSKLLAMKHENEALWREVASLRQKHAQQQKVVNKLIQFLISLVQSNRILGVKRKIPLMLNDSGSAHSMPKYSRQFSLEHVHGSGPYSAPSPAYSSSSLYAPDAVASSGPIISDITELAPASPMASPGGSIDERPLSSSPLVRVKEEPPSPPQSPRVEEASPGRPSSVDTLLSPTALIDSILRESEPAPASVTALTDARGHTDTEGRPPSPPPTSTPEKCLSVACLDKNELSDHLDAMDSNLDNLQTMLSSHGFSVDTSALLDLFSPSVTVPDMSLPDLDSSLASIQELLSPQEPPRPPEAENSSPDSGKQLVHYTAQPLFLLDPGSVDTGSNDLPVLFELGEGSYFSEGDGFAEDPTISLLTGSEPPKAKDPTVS
# Chain of ETV6 (P41212 whole entry): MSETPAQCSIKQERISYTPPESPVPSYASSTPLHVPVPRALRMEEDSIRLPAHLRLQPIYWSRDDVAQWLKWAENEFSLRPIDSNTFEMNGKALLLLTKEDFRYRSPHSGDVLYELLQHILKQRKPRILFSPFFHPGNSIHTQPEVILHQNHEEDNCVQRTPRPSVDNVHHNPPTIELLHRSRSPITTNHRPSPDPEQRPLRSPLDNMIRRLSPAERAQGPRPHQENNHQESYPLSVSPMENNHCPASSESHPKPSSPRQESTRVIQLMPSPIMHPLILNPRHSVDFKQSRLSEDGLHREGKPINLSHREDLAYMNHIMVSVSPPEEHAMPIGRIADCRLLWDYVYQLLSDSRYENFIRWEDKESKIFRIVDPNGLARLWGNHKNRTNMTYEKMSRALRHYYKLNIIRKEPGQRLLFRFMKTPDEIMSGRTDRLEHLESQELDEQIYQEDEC
# Chain of CRX (O43186 whole entry): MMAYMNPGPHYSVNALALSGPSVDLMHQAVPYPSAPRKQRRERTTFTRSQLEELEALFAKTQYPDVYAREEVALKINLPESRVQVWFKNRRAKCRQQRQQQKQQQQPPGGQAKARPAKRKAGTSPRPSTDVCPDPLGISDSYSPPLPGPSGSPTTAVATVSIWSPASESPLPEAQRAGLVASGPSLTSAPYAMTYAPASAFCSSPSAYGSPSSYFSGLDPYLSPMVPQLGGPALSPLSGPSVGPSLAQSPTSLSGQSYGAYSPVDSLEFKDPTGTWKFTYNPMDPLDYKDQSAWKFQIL
# Chain of ETV5 (P41161 whole entry): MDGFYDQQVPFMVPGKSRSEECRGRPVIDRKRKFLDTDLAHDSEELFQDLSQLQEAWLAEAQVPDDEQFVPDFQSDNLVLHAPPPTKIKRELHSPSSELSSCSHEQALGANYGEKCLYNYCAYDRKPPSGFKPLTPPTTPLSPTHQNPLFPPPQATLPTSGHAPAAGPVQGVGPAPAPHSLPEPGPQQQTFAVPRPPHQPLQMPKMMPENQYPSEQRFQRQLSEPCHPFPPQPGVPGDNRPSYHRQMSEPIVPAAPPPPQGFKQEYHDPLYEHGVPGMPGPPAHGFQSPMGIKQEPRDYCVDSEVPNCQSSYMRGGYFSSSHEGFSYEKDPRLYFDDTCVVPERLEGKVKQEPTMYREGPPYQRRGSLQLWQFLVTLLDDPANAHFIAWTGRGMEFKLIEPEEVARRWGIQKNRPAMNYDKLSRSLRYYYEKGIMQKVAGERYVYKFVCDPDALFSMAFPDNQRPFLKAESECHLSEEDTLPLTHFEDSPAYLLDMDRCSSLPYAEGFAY
# Chain of ELF4 (Q99607 whole entry): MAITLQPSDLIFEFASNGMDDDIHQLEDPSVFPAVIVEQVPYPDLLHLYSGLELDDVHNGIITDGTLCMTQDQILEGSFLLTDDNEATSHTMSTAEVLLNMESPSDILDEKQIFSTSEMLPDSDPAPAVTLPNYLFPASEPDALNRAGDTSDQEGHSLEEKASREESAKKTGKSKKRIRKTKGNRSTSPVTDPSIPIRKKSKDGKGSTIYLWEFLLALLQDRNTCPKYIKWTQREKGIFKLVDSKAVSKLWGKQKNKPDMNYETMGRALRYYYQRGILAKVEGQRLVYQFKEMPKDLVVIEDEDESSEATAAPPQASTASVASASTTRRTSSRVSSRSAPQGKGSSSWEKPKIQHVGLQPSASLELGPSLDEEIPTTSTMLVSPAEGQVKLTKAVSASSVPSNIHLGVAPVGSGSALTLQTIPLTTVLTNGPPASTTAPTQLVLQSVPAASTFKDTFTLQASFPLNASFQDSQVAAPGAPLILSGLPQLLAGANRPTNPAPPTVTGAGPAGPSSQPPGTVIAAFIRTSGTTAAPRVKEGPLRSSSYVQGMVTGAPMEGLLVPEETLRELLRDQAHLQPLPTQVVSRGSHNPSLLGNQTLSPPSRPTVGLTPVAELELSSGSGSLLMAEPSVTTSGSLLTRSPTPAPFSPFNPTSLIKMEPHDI
sequence,measurement,setting,value
TTACAT,binding signal,FEV,"1.3 fold enrichment (6-mer frequency, TF over GST control)"
same,binding signal,ETV5,"1.31 fold enrichment (6-mer frequency, TF over GST control)"
same,binding signal,HSF1,"1.45 fold enrichment (6-mer frequency, TF over GST control)"
same,binding signal,SPIC,"1.34 fold enrichment (6-mer frequency, TF over GST control)"
same,binding signal,ELF4,"1.34 fold enrichment (6-mer frequency, TF over GST control)"
same,binding signal,ELK4,"1.34 fold enrichment (6-mer frequency, TF over GST control)"
same,binding signal,ETV2,"1.43 fold enrichment (6-mer frequency, TF over GST control)"
same,binding signal,ELF3,"1.4 fold enrichment (6-mer frequency, TF over GST control)"
same,binding signal,CRX,"1.81 fold enrichment (6-mer frequency, TF over GST control)"
same,binding signal,ETV1,"1.39 fold enrichment (6-mer frequency, TF over GST control)"
same,binding signal,ERF,"1.41 fold enrichment (6-mer frequency, TF over GST control)"
same,binding signal,ETV3L,"1.26 fold enrichment (6-mer frequency, TF over GST control)"
same,binding signal,ETS2,"1.34 fold enrichment (6-mer frequency, TF over GST control)"
same,binding signal,SPDEF,"1.41 fold enrichment (6-mer frequency, TF over GST control)"
same,binding signal,ETV7,"1.2 fold enrichment (6-mer frequency, TF over GST control)"
same,binding signal,ELF5,"1.35 fold enrichment (6-mer frequency, TF over GST control)"
same,binding signal,ETV3,"1.3 fold enrichment (6-mer frequency, TF over GST control)"
same,binding signal,ETV6,"1.27 fold enrichment (6-mer frequency, TF over GST control)"
